Test results reported in PubChem BioAssay AID504582 (Broad Institute, 2011).
In all, about 340,000 compounds went through this assay and about 2,300 (0.68%) were called active. Cut-off read from the data, not from the text of the source: active = growth rescue above about 28% (passing the limit was not always enough); inconclusive = no clear call, values can overlap the other calls. Only a selection was taken, and actives are over-represented in it overall.

Experiment: rescue of yeast from PfHsp40 toxicity, primary screen, S. cerevisiae, ATP luminescence (AID 504582);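 note: yeast W303a lacking pdr1 and pdr3 grown in galactose medium; growth measured after three days at 30 °C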
Conditions: S. cerevisiae expressing PfHsp40, growth rescue, at 12.5 µM, active compounds read high

SMILES	growth rescue
Cn1nccc1C(=O)N1CCCC(C(=O)c2ccc(Oc3ccccc3)cc2)C1 (centres undefined)	1.09% (inactive)
COc1ccc(NC(=O)/C(Cl)=C(/Cl)S(=O)Cc2ccc(C)cc2)cn1 (centres undefined)	278% (active)
COc1ccc(NS(=O)(=O)c2ccc(NC(=S)NC(=O)/C=C/c3ccc(C)cc3)cc2)nn1	-1.55% (inactive)
S=C(NCCCc1ccccc1)Nc1ccc(Br)cc1	263% (active)
COc1ccc(C(=O)NC(=S)NNC(=O)CCc2ccccc2)cc1	277% (active)
COc1ccccc1C(=O)Nc1ccc(OCc2nnc3c4ccccc4c(C)nn23)cc1	1.5% (inactive)
N#Cc1c(C(F)(F)F)cc(-c2cccs2)nc1N1CCCCC1	-0.0675% (inactive)
O=C(N/N=C/c1sc(N2CCCCC2)nc1-c1cccs1)c1cccnc1	140% (active)
O=C(Nc1cccc([N+](=O)[O-])c1)Nn1cnnc1	0.084% (inactive)
O=C(COC(=O)CCOc1ccccc1)Nc1cc(S(=O)(=O)N2CCCCC2)ccc1Cl	1.68% (inactive)
CCOC(=O)C1CCCN(C(=O)CN(c2ccc(OC)cc2)S(=O)(=O)c2c(C)noc2C)C1 (centres undefined)	0.46% (inactive)
O=C(Nc1ccc2ccccc2c1)/C(=C\c1ccc2c(c1)OCO2)NC(=O)c1ccco1	0.409% (inactive)
CCN(CC)CCCNC(=O)CCn1nc(-c2ccc(Cl)cc2)ccc1=O	-0.666% (inactive)
CCCC(NC(=O)c1ccco1)c1nc2ccccc2[nH]1 (centres undefined)	-0.136% (inactive)
Cc1ccsc1/C=N/n1c(=S)[nH]nc(C)c1=O	-0.774% (inactive)
Cc1ccc(C)c(C(=O)N2CCC(n3nccc3NC(=O)C3CC3)CC2)c1	-0.915% (inactive)
CCc1cc(C(N)=O)c(NC(=O)c2ccc(OC)cc2)s1	648% (active)
C/C(=N/Nc1nc(-c2ccccc2)c(CC(=O)O)s1)c1ccccc1	-0.261% (inactive)
Nc1ccc(C(=O)Nc2ccccc2N)cc1	0.192% (inactive)
COc1ccc(CS(=O)/C(Cl)=C(/Cl)C(=O)Nc2ccc(OC)nc2)cc1 (centres undefined)	81.6% (active)

SMILES	growth rescue
COc1ccc(NC(=O)N2CCCC(c3nc(-c4ccc(F)cc4)no3)C2)cc1 (centres undefined)	0.883% (inactive)
Cc1no[n+]([O-])c1COc1ccccc1/C=C1\NC(=S)NC1=O	0.211% (inactive)
O=C(c1ccc2c(c1)OCO2)N1CCNc2ccccc2C1	-1.38% (inactive)
O=C(O)c1cc2c(cc1NC(=O)c1c(F)cccc1Cl)OCCCO2	-1.32% (inactive)
Nc1cc(N)nc(SCC(=O)Nc2cccc(S(=O)(=O)N3CCCCC3)c2)n1	0.009% (inactive)
CC(C)(C)NC(=O)c1ccc(Cn2cc(C(F)(F)F)ccc2=O)cc1	-0.625% (inactive)
CCN(/N=C/c1ccc(N(C)C)cc1)c1nc2ccccc2[nH]1	0.687% (inactive)
CCOC(=O)Cc1csc(SCC(=O)Nc2ccc(C)cc2F)n1	0.85% (inactive)
COc1ccc2c(c1)CCc1c(C(=O)N3CCCC3)noc1-2	0.772% (inactive)
COc1ccc2c(c1)c1ncn(Cc3ccccn3)c(=O)c1n2C	-0.652% (inactive)
Cc1cc(NC(=O)CN2CCCC(C)C2)n(-c2nc3ccccc3s2)n1 (centres undefined)	-1.25% (inactive)
COc1cccc(C2c3[nH]c4ccccc4c3CCN2Cc2cccc(C)n2)c1 (centres undefined)	1.72% (inactive)
CC(C)Cn1c(SCC(=O)Nc2ccc(Cl)cc2F)nc(O)cc1=O	1.12% (inactive)
CC/C(=N\NC(=O)c1ccccc1O)c1c(O)n(Cc2ccccc2)c(=O)[nH]c1=O	44.8% (active)
CC(=O)c1cccc(NC(=S)N2CCN(S(C)(=O)=O)CC2)c1	-0.215% (inactive)
COC(=O)c1c(C)c(C)nc(N)c1C#N	0.0365% (inactive)
Cc1ccc(C(=O)OC2CCCN(C)C2)cc1 (centres undefined)	-1.37% (inactive)
Cc1cccc(N2CCN(C(=O)CN(C)S(=O)(=O)c3ccc4c(c3)CCC(=O)N4)CC2)c1C	-1.62% (inactive)
O=[N+]([O-])/C=C1\CCCCCN1	0.302% (inactive)
CCOc1ccc(NC(=O)N2CC=C(n3c(=O)[nH]c4ccccc43)CC2)cc1	-0.78% (inactive)

SMILES	growth rescue
O=c1ccc2cc(S(=O)(=O)NCCCc3ccccc3)ccc2[nH]1	30.5% (active)
COc1ccc(C(=O)Nc2sc(C)c(C)c2CN2CCOCC2)cc1	0.992% (inactive)
O=C(Nc1ccc2ccccc2c1)/C(=C/c1cccc(Br)c1)NC(=O)c1ccco1	1.72% (inactive)
CCN(C(=O)CSc1nnnn1-c1ccc(OC)cc1)C1CCS(=O)(=O)C1 (centres undefined)	-0.617% (inactive)
Cc1cccc(NC(=O)Nc2cccc(Oc3c(F)c(F)c(F)c(F)c3F)c2)c1	-0.315% (inactive)
CCNC(=O)c1cnn(-c2ccccc2)c1-c1ccccc1	-3.15% (inactive)
COc1ccc(NC(=O)CSc2nc3ccccc3c(=O)n2C)cc1	-2.46% (inactive)
Cc1cc(NC(=O)CSc2nc(=O)cc(N)n2-c2ccc(F)cc2)no1	-0.428% (inactive)
Oc1c(CN2CCCC2)cc(COCc2ccccc2)c2cccnc12	281% (active)
Cc1ccc(C(NC(=O)N2CCCC2)C(Cl)(Cl)Cl)cc1F (centres undefined)	-0.492% (inactive)
CCCCNC(=S)N/N=C1\CCCCc2ccccc21	63.9% (active)
N#CCc1ccc(NC(=O)c2ccccc2C(=O)Nc2ccc(CC#N)cc2)cc1	-0.068% (inactive)
COC(=O)[C@@H]1C[C@@]2(O)[C@H](O)[C@H](O)[C@H](O)C[C@H]2N1Cc1ccc(C)s1	-1.59% (inactive)
S=c1c2[nH]cnc2ncn1CCSc1ncnc2nc[nH]c12	-2.56% (inactive)
C[C@H](NC(=O)c1ccccc1Cl)C(=O)OCCOc1cccc(Cl)c1	4.16% (inactive)
COc1ccc(C(CNC(=O)c2ccc(S(=O)(=O)Nc3ccccc3F)cc2)N(C)C)cc1 (centres undefined)	33.3% (active)
CC/C(=C\c1ccc(Cl)cc1)c1ccncc1	0.0255% (inactive)
CCCC(C)C(=O)OCC(=O)Nc1c(Br)cc(C)cc1Br (centres undefined)	1.14% (inactive)
COCCNc1nc(-n2nc(C)cc2C)nc2sc3c(c12)CCCC3	111% (active)
